The panel holds about 79,000 compounds, 15% with a hit somewhere; the sample as a whole holds those more often. Unmarked numbers belong to inactive results. Activity calls are given as the source filed them. Cut-off read from the data, not from the text of the source: active = growth inhibition above about 70%; inactive = the rest.
How the values were obtained:
[1] = NCI Yeast Anticancer Drug Screen. Data for the rad52 strain (AID 147);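 note: 0% = growth of vehicle-treated control cultures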; conditions: S. cerevisiae rad52 mutant growth inhibition, hits give high values
Outline: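 Here a repair-compromised yeast strain receives each compound; its growth is then quantified and normalised to vehicle-only controls.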

[2] = NCI Yeast Anticancer Drug Screen. Data for the wt1 strain (AID 149);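 note: 0% = growth of vehicle-treated wt1 cultures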; conditions: S. cerevisiae wt1 strain (SPY 50644) growth inhibition, hits give high values
Outline: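 Using yeast strain wt1, compound-induced growth inhibition was determined against vehicle-treated cultures.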

[3] = NCI Yeast Anticancer Drug Screen. Data for the rad50EPP+ strain (AID 151);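 note: 0% = growth of vehicle-treated control cultures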; conditions: S. cerevisiae rad50 mutant strain, hits give high values
Outline: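 Read-out is yeast growth inhibition relative to vehicle; cells used were the rad50EPP+ strain.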

[4] = NCI Yeast Anticancer Drug Screen. Data for the mgt1 strain (AID 153); conditions: S. cerevisiae mgt1 mutant growth inhibition, hits give high values
Outline: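 Measured: inhibition of mgt1 yeast growth by compound, normalized to vehicle-treated cultures.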

[5] = NCI Yeast Anticancer Drug Screen. Data for the rad50 strain (AID 155);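 note: 0% = growth of vehicle-only cultures of the same strain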; conditions: S. cerevisiae rad50 strain growth inhibition, hits give high values
Outline: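 Relative growth inhibition (compound vs vehicle) was measured in yeast with a defined repair-gene alteration.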

[6] = NCI Yeast Anticancer Drug Screen. Data for the mec2-1 strain (AID 157); conditions: S. cerevisiae mec2-1 strain, hits give high values
Outline: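 Using mec2-1 yeast: add compound, measure growth, express inhibition versus vehicle-treated cultures.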

[7] = NCI Yeast Anticancer Drug Screen. Data for the rad14 strain (AID 159);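 note: 0% = growth of vehicle-treated control cultures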; conditions: S. cerevisiae rad14 strain growth inhibition, hits give high values
Outline: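 Screen for anticancer potential: a yeast strain altered in DNA damage repair is grown with compound, and reduced growth is quantified against vehicle controls.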

[8] = NCI Yeast Anticancer Drug Screen. Data for the sgs1 mgt1 strain (AID 161);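 note: 0% = growth of cultures given vehicle only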; conditions: S. cerevisiae sgs1 mgt1 strain, hits give high values
Outline: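 Growth of a repair-deficient yeast mutant was monitored after compound treatment and expressed as inhibition relative to vehicle-treated cultures.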

[9] = NCI Yeast Anticancer Drug Screen. Data for the CLN2oe strain (AID 163);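 note: 0% = growth of vehicle-only control cultures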; conditions: S. cerevisiae CLN2oe strain, hits give high values
Outline: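 Whole-cell yeast growth assay. A strain engineered for altered cell-cycle control received compound, and inhibition relative to vehicle-treated cultures was recorded.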

[10] = NCI Yeast Anticancer Drug Screen. Data for the cln2 rad14 strain (AID 165);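 note: 0% = growth equal to vehicle treated cultures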; conditions: S. cerevisiae cln2 rad14 strain, hits give high values
Outline: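 Yeast strain cln2 rad14, bearing defects in cell cycle control and DNA repair, serves as the test system; values reflect growth inhibition compared with vehicle.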

[11] = NCI Yeast Anticancer Drug Screen. Data for the bub3 strain (AID 167); conditions: S. cerevisiae bub3 mutant strain, hits give high values
Outline: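 Screening used yeast with an engineered genetic alteration affecting cell cycle control. Compound-exposed cultures were compared with vehicle cultures, and reduced growth was taken as inhibition.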

[12] = NCI Yeast Anticancer Drug Screen. Data for the wt2 strain (AID 169);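 note: 0% = growth of vehicle-treated yeast cultures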; conditions: S. cerevisiae wt2 strain growth inhibition, hits give high values
Outline: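 Treated yeast vs. vehicle-treated yeast: growth inhibition determined.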

[13] = NCI Yeast Anticancer Drug Screen. Data for the mlh1 strain (AID 171);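 note: 0% = growth of vehicle-treated control cultures of the same strain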; conditions: S. cerevisiae mlh1 strain growth inhibition, hits give high values
Outline: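 A yeast strain with a defined genetic lesion serves as the test organism. Cultures receive compound or vehicle, and growth is measured.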

[14] = NCI Yeast Anticancer Drug Screen. Data for the sgs1 strain (AID 173);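 note: 0% = growth of vehicle-only control cultures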; conditions: S. cerevisiae sgs1 mutant, hits give high values
Outline: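 A genetically defined yeast mutant is incubated with the test compound, and its growth is compared to that of the same strain given vehicle.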

[15] = NCI Yeast Anticancer Drug Screen. Data for the mlh1 rad18 strain (AID 175); conditions: S. cerevisiae mlh1 rad18 strain growth inhibition, hits give high values
Outline: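 Steps: expose repair-defective yeast to compound; measure growth; express inhibition against vehicle-treated controls.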

[16] = NCI Yeast Anticancer Drug Screen. Data for the rad18 strain (AID 177); conditions: S. cerevisiae rad18 mutant growth inhibition, hits give high values
Outline: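 Measured value is growth inhibition of a yeast strain bearing a DNA repair alteration, referenced to vehicle-treated cells.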

[17] = at 5.0 µM (retest, dose inferred, filed as 0.5)
[18] = at 50.0 µM (retest, dose inferred, filed as 5.0)

**Q.** Which growth inhibition ([1]; at 1.2 µM) does the source give for COc1cccc(C(NC2=NCCC=N2)c2cc3c(cc2O)OCO3)c1O (stereo not drawn) here?
**A.** The growth inhibition was -1%.

**Q.** What about the growth inhibition ([1]; at 3.7 µM) of the same compound?
**A.** The growth inhibition was 2%.

**Q.** And the growth inhibition ([1]; at 11.0 µM)?
**A.** The growth inhibition was 21%.

**Q.** What about the growth inhibition ([1]; at 33.0 µM) of the same compound?
**A.** The growth inhibition was 56%.

**Q.** What about the growth inhibition ([1]; at 100.0 µM) of the same compound?
**A.** The growth inhibition was 66%.

**Q.** What about the growth inhibition ([2]; at 1.2 µM) of the same compound?
**A.** The growth inhibition was -2%.

**Q.** And the growth inhibition ([2]; at 3.7 µM)?
**A.** Its growth inhibition is -4%.

**Q.** And the growth inhibition ([2]; at 11.0 µM)?
**A.** Its growth inhibition is 2%.

**Q.** What about the growth inhibition ([2]; at 33.0 µM) of the same compound?
**A.** Its growth inhibition is 5%.

**Q.** What about the growth inhibition ([2]; at 100.0 µM) of the same compound?
**A.** The growth inhibition was 8%.

**Q.** And the growth inhibition ([3]; at 1.2 µM)?
**A.** Its growth inhibition is -9%.

**Q.** What about the growth inhibition ([3]; at 3.7 µM) of the same compound?
**A.** The growth inhibition was -9%.

**Q.** What about the growth inhibition ([3]; at 11.0 µM) of the same compound?
**A.** Its growth inhibition is -4%.

**Q.** And the growth inhibition ([3]; at 33.0 µM)?
**A.** Its growth inhibition is 6%.

**Q.** And the growth inhibition ([3]; at 100.0 µM)?
**A.** The growth inhibition was 9%.

**Q.** And the growth inhibition ([4]; at 1.2 µM)?
**A.** Its growth inhibition is -1%.

**Q.** And the growth inhibition ([4]; at 3.7 µM)?
**A.** Its growth inhibition is -5%.

**Q.** And the growth inhibition ([4]; at 11.0 µM)?
**A.** The growth inhibition was 12%.

**Q.** And the growth inhibition ([4]; at 33.0 µM)?
**A.** The growth inhibition was -22%.

**Q.** What about the growth inhibition ([4]; at 100.0 µM) of the same compound?
**A.** The growth inhibition was 10%.

**Q.** What about the growth inhibition ([5]; at 1.2 µM) of the same compound?
**A.** Its growth inhibition is -1%.

**Q.** What about the growth inhibition ([5]; at 3.7 µM) of the same compound?
**A.** The growth inhibition was -1%.

**Q.** What about the growth inhibition [5, 17] of the same compound?
**A.** The growth inhibition was -11%.

**Q.** What about the growth inhibition ([5]; at 11.0 µM) of the same compound?
**A.** Its growth inhibition is -36%.

**Q.** What about the growth inhibition ([5]; at 33.0 µM) of the same compound?
**A.** Its growth inhibition is 26%.

**Q.** What about the growth inhibition [5, 18] of the same compound?
**A.** Its growth inhibition is 72% (active).

**Q.** And the growth inhibition ([5]; at 50.0 µM)?
**A.** Its growth inhibition is 41.8%.

**Q.** What about the growth inhibition ([5]; at 100.0 µM) of the same compound?
**A.** The growth inhibition was 39%.

**Q.** What about the growth inhibition ([6]; at 1.2 µM) of the same compound?
**A.** The growth inhibition was 1%.

**Q.** And the growth inhibition ([6]; at 3.7 µM)?
**A.** Its growth inhibition is -3%.

**Q.** What about the growth inhibition [6, 17] of the same compound?
**A.** The growth inhibition was -20%.

**Q.** And the growth inhibition ([6]; at 11.0 µM)?
**A.** Its growth inhibition is 7%.

**Q.** What about the growth inhibition ([6]; at 33.0 µM) of the same compound?
**A.** The growth inhibition was 15%.

**Q.** And the growth inhibition [6, 18]?
**A.** Its growth inhibition is 61%.

**Q.** What about the growth inhibition ([6]; at 50.0 µM) of the same compound?
**A.** The growth inhibition was 23.6%.

**Q.** What about the growth inhibition ([6]; at 100.0 µM) of the same compound?
**A.** The growth inhibition was 22%.

**Q.** What about the growth inhibition ([7]; at 1.2 µM) of the same compound?
**A.** Its growth inhibition is 6%.

**Q.** And the growth inhibition ([7]; at 3.7 µM)?
**A.** The growth inhibition was 5%.

**Q.** And the growth inhibition ([7]; at 11.0 µM)?
**A.** Its growth inhibition is 8%.

**Q.** What about the growth inhibition ([7]; at 33.0 µM) of the same compound?
**A.** Its growth inhibition is 12%.

**Q.** And the growth inhibition ([7]; at 100.0 µM)?
**A.** The growth inhibition was 29%.

**Q.** What about the growth inhibition [8, 17] of the same compound?
**A.** Its growth inhibition is -47%.

**Q.** What about the growth inhibition [8, 18] of the same compound?
**A.** The growth inhibition was 77% (active).

**Q.** And the growth inhibition ([8]; at 50.0 µM)?
**A.** Its growth inhibition is 72.3% (active).

**Q.** What about the growth inhibition ([9]; at 1.2 µM) of the same compound?
**A.** Its growth inhibition is -2%.

**Q.** And the growth inhibition ([9]; at 3.7 µM)?
**A.** The growth inhibition was -8%.

**Q.** And the growth inhibition ([9]; at 11.0 µM)?
**A.** The growth inhibition was -1%.

**Q.** What about the growth inhibition ([9]; at 33.0 µM) of the same compound?
**A.** Its growth inhibition is 4%.

**Q.** And the growth inhibition ([9]; at 100.0 µM)?
**A.** Its growth inhibition is 21%.

**Q.** What about the growth inhibition [10, 17] of the same compound?
**A.** The growth inhibition was 26%.

**Q.** What about the growth inhibition [10, 18] of the same compound?
**A.** Its growth inhibition is 13%.

**Q.** And the growth inhibition ([10]; at 50.0 µM)?
**A.** The growth inhibition was 44.6%.

**Q.** What about the growth inhibition ([11]; at 1.2 µM) of the same compound?
**A.** Its growth inhibition is -9%.

**Q.** And the growth inhibition ([11]; at 3.7 µM)?
**A.** Its growth inhibition is -3%.

**Q.** And the growth inhibition [11, 17]?
**A.** The growth inhibition was -57%.

**Q.** And the growth inhibition ([11]; at 11.0 µM)?
**A.** Its growth inhibition is -3%.

**Q.** What about the growth inhibition ([11]; at 33.0 µM) of the same compound?
**A.** The growth inhibition was -1%.

**Q.** And the growth inhibition [11, 18]?
**A.** Its growth inhibition is 73% (active).

**Q.** And the growth inhibition ([11]; at 50.0 µM)?
**A.** The growth inhibition was 37.5%.

**Q.** What about the growth inhibition ([11]; at 100.0 µM) of the same compound?
**A.** The growth inhibition was 5%.

**Q.** What about the growth inhibition ([12]; at 1.2 µM) of the same compound?
**A.** The growth inhibition was 0%.

**Q.** And the growth inhibition ([12]; at 3.7 µM)?
**A.** Its growth inhibition is 1%.

**Q.** What about the growth inhibition ([12]; at 11.0 µM) of the same compound?
**A.** The growth inhibition was 5%.

**Q.** What about the growth inhibition ([12]; at 33.0 µM) of the same compound?
**A.** The growth inhibition was 18%.

**Q.** And the growth inhibition ([12]; at 100.0 µM)?
**A.** The growth inhibition was 25%.

**Q.** And the growth inhibition ([13]; at 1.2 µM)?
**A.** The growth inhibition was -4%.

**Q.** And the growth inhibition ([13]; at 3.7 µM)?
**A.** Its growth inhibition is -3%.

**Q.** What about the growth inhibition ([13]; at 11.0 µM) of the same compound?
**A.** The growth inhibition was 2%.

**Q.** What about the growth inhibition ([13]; at 33.0 µM) of the same compound?
**A.** Its growth inhibition is 3%.

**Q.** What about the growth inhibition ([13]; at 100.0 µM) of the same compound?
**A.** The growth inhibition was 4%.

**Q.** And the growth inhibition ([14]; at 1.2 µM)?
**A.** The growth inhibition was 4%.

**Q.** What about the growth inhibition ([14]; at 3.7 µM) of the same compound?
**A.** Its growth inhibition is 6%.

**Q.** And the growth inhibition ([14]; at 11.0 µM)?
**A.** The growth inhibition was 21%.

**Q.** And the growth inhibition ([14]; at 33.0 µM)?
**A.** Its growth inhibition is 46%.

**Q.** And the growth inhibition ([14]; at 100.0 µM)?
**A.** The growth inhibition was 57%.

**Q.** And the growth inhibition [15, 17]?
**A.** The growth inhibition was -31%.

**Q.** And the growth inhibition [15, 18]?
**A.** The growth inhibition was 72% (active).

**Q.** And the growth inhibition ([15]; at 50.0 µM)?
**A.** The growth inhibition was 49.2%.

**Q.** And the growth inhibition ([16]; at 1.2 µM)?
**A.** The growth inhibition was -2%.

**Q.** What about the growth inhibition ([16]; at 3.7 µM) of the same compound?
**A.** The growth inhibition was 0%.

**Q.** What about the growth inhibition ([16]; at 11.0 µM) of the same compound?
**A.** The growth inhibition was 9%.

**Q.** And the growth inhibition ([16]; at 33.0 µM)?
**A.** The growth inhibition was 23%.

**Q.** And the growth inhibition ([16]; at 100.0 µM)?
**A.** Its growth inhibition is 56%.

Source: PubChem BioAssay (NCI)
